Measurements taken from PubChem BioAssay (NCATS).
Inconclusive results are not listed. Activity calls are given as the source filed them. Calls follow the shape of the full dose curve.

What follows are compounds tested against Atrial natriuretic peptide receptor 1 (Homo sapiens) (UniProt P16066) (assay: Natriuretic polypeptide receptor (hNpr1) antagonism - Pilot CMLD screen (AID 1347052;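 also: HEK293 cells with hNpr1 stimulated by hNppA peptide at 0.1 nM; cGMP level read as GloSensor luciferase luminescence after agonist stimulation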)). Settings: HEK293 hNpr1 GloSensor cGMP luminescence, ANP-stimulated; series mostly up to 9.22 µM; activity change, negative = inhibition: at the top concentration.
% is scaled to controls: 0 for no effect and ±100 for the full control effect.

Sequence of Atrial natriuretic peptide receptor 1 (Homo sapiens) (P16066 whole entry, looked up): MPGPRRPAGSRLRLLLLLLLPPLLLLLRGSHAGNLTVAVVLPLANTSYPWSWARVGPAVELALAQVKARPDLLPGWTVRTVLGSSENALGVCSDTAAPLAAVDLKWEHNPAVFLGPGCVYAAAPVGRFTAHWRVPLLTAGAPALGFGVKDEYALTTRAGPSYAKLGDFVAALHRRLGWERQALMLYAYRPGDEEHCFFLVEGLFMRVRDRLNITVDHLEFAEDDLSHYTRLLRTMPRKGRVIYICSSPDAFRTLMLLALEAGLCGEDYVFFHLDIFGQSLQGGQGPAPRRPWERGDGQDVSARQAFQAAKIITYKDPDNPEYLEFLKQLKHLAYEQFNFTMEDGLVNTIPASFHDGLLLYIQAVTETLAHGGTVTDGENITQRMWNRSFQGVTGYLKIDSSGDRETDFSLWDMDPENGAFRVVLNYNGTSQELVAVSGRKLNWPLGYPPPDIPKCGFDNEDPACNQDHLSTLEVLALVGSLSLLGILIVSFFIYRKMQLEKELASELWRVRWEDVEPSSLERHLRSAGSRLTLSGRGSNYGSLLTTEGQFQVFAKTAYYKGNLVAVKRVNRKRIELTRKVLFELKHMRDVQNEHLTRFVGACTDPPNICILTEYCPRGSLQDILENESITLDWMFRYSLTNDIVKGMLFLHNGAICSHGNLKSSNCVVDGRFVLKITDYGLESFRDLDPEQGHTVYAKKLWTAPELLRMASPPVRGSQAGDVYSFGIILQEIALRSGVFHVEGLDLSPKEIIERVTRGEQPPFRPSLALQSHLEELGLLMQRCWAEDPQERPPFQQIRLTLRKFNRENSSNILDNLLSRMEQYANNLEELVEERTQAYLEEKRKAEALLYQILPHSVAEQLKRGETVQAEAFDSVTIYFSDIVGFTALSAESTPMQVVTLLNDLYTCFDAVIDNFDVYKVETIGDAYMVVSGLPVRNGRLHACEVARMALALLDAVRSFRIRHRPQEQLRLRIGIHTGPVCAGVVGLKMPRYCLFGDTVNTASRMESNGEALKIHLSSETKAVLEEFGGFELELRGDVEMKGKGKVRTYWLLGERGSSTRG

Activity change, negative = inhibition, inactive:
COCOc1ccc(Br)cc1C(=O)[C@@H]1O[C@@H]1c1cccc(OC)c1 -0.761%
C[C@@H]1C=CCCO[C@]12C(=O)N(Cc1ccc(Br)cc1)c1cccc(Br)c12 -0.654%
COCCN1C(=O)C2=C(C1=O)C1N(C)c3ccccc3[C@@]13C[C@@H](CO)N(S(=O)(=O)c1ccc(OC)cc1)C3=N2 (stereo partly specified) -5.21%
CCN1C(=O)[C@@H]2[C@H]3[C@H](O)[C@H](O)CC(=NO[C@H](C)c4cn([C@@H]5COC[C@@H]5O)nn4)[C@@H]3CC[C@H]2C1=O 0.377%
C=CC[C@@H]1C=C[C@H](ON=C(C)CCN2CCCc3nc(C)c(C)cc32)[C@H](CO)O1 4.7%
CCN1C(=O)NC(c2ccco2)C(C(C)=O)=C1C (stereo unspecified) 12.2%
COc1ccc([C@]23Cc4ccccc4[C@H](O2)c2c(c4ccc(OC)cc4oc2=O)O3)cc1 -1.53%
CCOC(=O)OC[C@H]1O[C@H](C#Cc2ccc(C(C)(C)C)cc2)C=C[C@H]1OC(=O)OCC -28.7%
C=CCN=C1NC(CCc2ccccc2)C(C(=O)OC)=C(C)N1CC (stereo unspecified) -0.91%
CCOC(=O)CCN1C(=O)[C@@H]2[C@H]3[C@H](O)[C@H](O)CC(=NNC(=O)OCc4ccccc4)[C@H]3CC[C@H]2C1=O 0.73%
C=CCCC1(C(=O)c2ccccc2)C(=O)C(CC=C(C)C)=C(OC)C(CC=C(C)C)(CCC=C(C)C)C1=O (stereo unspecified) 13.1%
O=S(=O)(CCc1ccccc1)c1nnnn1C1CCCCC1 -4.3%
C[C@@H]1CC[C@H]2C(=O)O[C@H](COc3ccc(C(C)(C)C)cc3)CN2[C@@H]1c1ccc(Br)cc1 0.14%
C=C(CO[C@@H]1C=C[C@@H](c2ccccc2)O[C@@H]1COC)c1ccccc1 0.836%
COC(=O)c1ccc(CN2C(=O)[C@]3(OCCC=C[C@@H]3C)c3ccccc32)cc1 7%

Potency, inactive:
CC(=O)C1=C(C)N(Cc2ccccc2)C(=O)NC1c1ccc(Br)cc1 (stereo unspecified)
